Out of some 300,000 compounds screened, about 37,000 (12%) were called active. The sample as a whole holds a higher share of actives than the screen did. Unmarked numbers belong to inactive results. Rule as the data show it: active = max response mostly above about 13% (no sharp cut-off); inactive = mostly below about 14%.
Test: Cycloheximide Counterscreen for Small Molecule Inhibitors of Shiga Toxin; also: read at 38.3 µM for the half of the compounds with a filed dose; 0% is about no effect
Details: cell reporter, cycloheximide protein synthesis inhibition counterscreen; active compounds read high
Work on `CCN1CCN(CCNC(=O)c2ccc3c(c2)NC(=O)/C(=C\c2ccc(OC)c(OC)c2)S3)CC1` yielded a max response of 1.31%.
`Cc1[nH]c(C)c(S(=O)(=O)N2CCC(C)CC2)c1C(=O)N1CCCC1` showed a max response of -1.96%.
In the case of `O=C(CN1C(=O)c2cccnc2Oc2ccc(Cl)cc21)Nc1ccc(F)cc1`, the max response was -3.07%.
Molecule `COc1cc(OC)cc(-c2nnc(SCC(=O)Nc3ccc(C(=O)O)cc3)s2)c1` has a max response of -1.06%.
`CCCNC(=O)CCn1nc(-c2ccccc2)c2ccccc2c1=O` showed a max response of -3.01%.
For `CC(=O)NCCC(=O)Nc1nc(C)c(Cc2ccc3c(c2)OCO3)s1`, the max response was 11.6%.
In the case of `CCOc1cccc2c1OC1(CCCCC1)N1N=C(c3cccnc3)CC21` (stereo unspecified), the max response was 40.7% (active).
For `Brc1ccc(-c2nnc(-c3ccccc3)o2)o1`, the max response was 30.6% (active).
With `Cc1nn(C)c(C)c1CN(C(=O)CCc1nnc(Cc2c[nH]c3ccccc23)o1)C(C)C` the max response was -2.58%.
In the case of `O=C(CS(=O)(=O)Cc1ccccc1)NCC1CCCO1` (stereo unspecified), the max response was -0.705%.
Molecule `CCN(CC)c1ccc(C(=O)Nn2c(C)nc3ccccc3c2=O)cc1` has a max response of -2.07%.
`Cn1c(SCC(=O)c2ccc(F)cc2)nnc1-c1ccccn1` gave a max response of 6.35%.
Molecule `Cc1ccc(S(=O)(=O)N2CCCC(C(=O)N3CCN(C)CC3)C2)cc1` (stereo unspecified) has a max response of 6.16%.
`C=CCn1c(SCn2nnc3ccccc3c2=O)nnc1-c1ccc(Cl)cc1` showed a max response of 8.6%.
`Cc1cc(S(=O)(=O)NC2CCCCC2)ccc1OCC(=O)NCc1cccnc1` showed a max response of -2.89%.
In the case of `O=C(NNC(=S)Nc1ccc(F)cc1)[C@H]1C[C@@H]1c1ccccc1`, the max response was -2.55%.
With `CCNc1c(NS(=O)(=O)c2ccc(C3CCCCC3)cc2)c(=O)oc2ccccc12` the max response was -5.65%.
With `O=C(/C=C/c1ccco1)Nc1ccc(Oc2ccccc2)cc1` the max response was 37.9% (active).
Work on `CC(C)c1ccc(NC(=O)[C@@H](NC(=O)N2CC(=O)Nc3ccccc32)C(C)C)cc1` yielded a max response of 1.52%.
In the case of `CC(C)Sc1nnc([C@H](Cc2ccccc2)NC(=O)OC(C)(C)C)o1`, the max response was -2%.
For `O=C(NCCc1ccc(F)cc1)c1n[nH]c2ccccc12`, the max response was 43.7% (active).
With `CS(=O)(=O)N(C(=O)NC(=O)NC1CCS(=O)(=O)C1)C1CCCCC1` (stereo unspecified) the max response was -1.14%.
With `Cc1ccc(OCCCC(=O)N2CCOCC2)c(C)c1` the max response was 51.4% (active).
For `Cc1ccccc1CCNC(=O)C1CCC(=O)N(Cc2ccc(Cl)cc2)C1` (stereo unspecified), the max response was 6.9%.
In the case of `O=C(N/N=C/c1c[nH]c2ccccc12)c1ccccc1O`, the max response was 29.2% (active).
`COc1ccc(NC(=O)CN2C(=O)CSC2=O)cc1` showed a max response of -1.12%.
